Compound activity as filed in PubChem.
Hits are enriched below; roughly 3.5% of the tested compounds scored in any of these assays.
ERa SRC1 pot = ER-alpha (human) coactivator binding potentiation. P03372. TR-FRET ERalpha-LBD/SRC-Cy5 coactivator binding, 2 h; 100 = basal binding, no effect. coactivator binding (% of control), % at 25.6 µM. 86,000 tested, 1.3% active; in the data active = activity above about 200%;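 also: binding measured in presence of low estradiol as agonist stimulus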
FAK inh = FAK (human) kinase inhibition. 97,000 tested, 0.84% active. inhibition, %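 (tested at 7 µM)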. biochemical FAK kinase activity assay. Q05397
Mac1 fbg inh = CD11b/CD18-fibrinogen binding inhibition | K562 CD11b/CD18 adhesion to fibrinogen, ATPlite luminescence; Mn2+ added to activate the integrin | 93,000 tested, 0.54% active | inhibition, % at 10 µM | AID 1497 | P05107+P11215;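 active = primary inhibition of 50% or more at 10 µM, then 40% or more on retest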
ERa coact inh = blocks coactivator binding to human estrogen receptor alpha; TR-FRET ER-alpha LBD / SRC-1 peptide, estradiol-bound; P03372; 86,000 tested, 1.7% active; inhibition, % at 25.6 µM; in the data active = inhibition above about 50%
ERb SRC1 inh = blocks coactivator binding to human estrogen receptor beta | 86,000 tested, 1.3% active | TR-FRET ER-beta LBD / SRC1-Cy5 peptide binding; receptor agonist-loaded with 1 µM estradiol | inhibition, % at 25.6 µM | Q92731;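 active = compounds whose percent inhibition of the receptor-coactivator binding signal exceeds about 50% in the single-dose screen, limit read from the data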
Target sequence (Q92731 whole entry, looked up, the tested form may be a part): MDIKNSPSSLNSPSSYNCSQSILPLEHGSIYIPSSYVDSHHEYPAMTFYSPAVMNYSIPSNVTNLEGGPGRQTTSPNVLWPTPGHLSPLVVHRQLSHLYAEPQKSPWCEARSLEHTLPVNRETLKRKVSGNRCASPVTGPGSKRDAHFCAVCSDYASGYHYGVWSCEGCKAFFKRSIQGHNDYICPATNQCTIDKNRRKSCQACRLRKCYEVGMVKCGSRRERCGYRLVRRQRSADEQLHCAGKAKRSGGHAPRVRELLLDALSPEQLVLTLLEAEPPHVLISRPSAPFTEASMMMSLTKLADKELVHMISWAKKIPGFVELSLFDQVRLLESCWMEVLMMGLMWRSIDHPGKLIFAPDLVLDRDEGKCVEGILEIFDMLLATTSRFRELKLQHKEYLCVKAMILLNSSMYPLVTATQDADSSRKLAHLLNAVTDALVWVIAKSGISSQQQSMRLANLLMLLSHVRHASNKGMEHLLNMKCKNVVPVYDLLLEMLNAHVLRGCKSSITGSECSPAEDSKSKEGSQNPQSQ
CD11b adhes enh = enhancers of human CD11b/CD18 binding to fibrinogen. 93,000 tested, 0.07% active. activation, % at 10 µM. K562 CD11b/CD18 adhesion to fibrinogen, ATPlite luminescence;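 active = 10 µM primary screen giving 50% or more activity, confirmed by 40% or more on retest at that dose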
FAK inh confirm = confirmation of human focal adhesion kinase (FAK) inhibitors | shares compounds with FAK inh | FAK kinase biochemical inhibition assay | inhibition, % at 7 µM | 750 tested, 28% active
Numbers stand for hits; [ ] = remark or other dose. Rule as the data show it, unless noted: active = inhibition above about 19%; inactive = the rest.

How did c1coc(-c2nc(-c3ccco3)c(-c3ccco3)nc2-c2ccco2)c1 do in these assays?
ERa SRC1 pot: inactive; FAK inh: 99; Mac1 fbg inh: inactive; ERa coact inh: 87[fluorescence artefact?]; ERb SRC1 inh: 85[fluorescence artefact?]; CD11b adhes enh: inactive; FAK inh confirm: inactive

What do the screens show for `CCCN1C(=O)C(O)(CC(=O)c2ccc3c(c2)OCCO3)c2ccccc21` (stereo not given)?
ERa SRC1 pot: inactive; FAK inh: inactive; Mac1 fbg inh: inactive; ERa coact inh: inactive; ERb SRC1 inh: inactive; CD11b adhes enh: inactive

Results for CC(NC(=O)c1cccs1)c1ccc2c(c1)OCO2 (stereo not given) ?
ERa SRC1 pot: inactive; FAK inh: inactive; Mac1 fbg inh: inactive; ERa coact inh: inactive; ERb SRC1 inh: inactive; CD11b adhes enh: inactive

Results for CCOc1nonc1C(=N)/C(C(C)=O)=C(\C)O ?
ERa SRC1 pot: inactive; FAK inh: inactive; Mac1 fbg inh: inactive; ERa coact inh: inactive; ERb SRC1 inh: inactive; CD11b adhes enh: inactive

What do the screens show for `O=C(Nc1nc(-c2cccs2)cs1)c1cccc(S(=O)(=O)N2CCCCCC2)c1`?
ERa SRC1 pot: inactive; FAK inh: inactive; Mac1 fbg inh: inactive; ERa coact inh: inactive; ERb SRC1 inh: inactive; CD11b adhes enh: inactive

How did COc1ccc2nc(-c3ccco3)c(-c3ccco3)nc2c1 do in these assays?
ERa SRC1 pot: inactive; FAK inh: 67; Mac1 fbg inh: inactive; ERa coact inh: 97[fluorescence artefact?]; ERb SRC1 inh: 98[fluorescence artefact?]; CD11b adhes enh: inactive; FAK inh confirm: inactive

How did CN1CCc2c(sc3ncn4nc(-c5ccccc5O)nc4c23)C1 do in these assays?
ERa SRC1 pot: inactive; FAK inh: 23; Mac1 fbg inh: inactive; ERa coact inh: 94[fluorescence artefact?]; ERb SRC1 inh: 77[fluorescence artefact?]; CD11b adhes enh: inactive; FAK inh confirm: 28

How did c1cncc(-c2nc3ccccc3[nH]2)c1 do in these assays?
FAK inh: 28; FAK inh confirm: inactive

Results for COc1ccc(CNC(=O)c2cc(-c3ccco3)on2)cc1 ?
ERa SRC1 pot: inactive; FAK inh: inactive; ERa coact inh: inactive; ERb SRC1 inh: inactive

What do the screens show for `COc1ccc2[nH]c(=O)c(-c3noc(-c4ccccc4)n3)cc2c1`?
ERa SRC1 pot: inactive; FAK inh: 59; Mac1 fbg inh: inactive; ERa coact inh: 69[fluorescence artefact?]; ERb SRC1 inh: 61[fluorescence artefact?]; CD11b adhes enh: inactive; FAK inh confirm: 36

What do the screens show for `CCOC(=O)C(C(=O)Nc1ccc(C)cc1)C1CCCCC1` (stereo not given)?
ERa SRC1 pot: inactive; FAK inh: inactive; Mac1 fbg inh: inactive; ERa coact inh: inactive; ERb SRC1 inh: inactive; CD11b adhes enh: inactive

Results for CCOc1ccc(/C=C\C(C)=N\O)cc1 ?
ERa SRC1 pot: inactive; FAK inh: 20; ERa coact inh: inactive; ERb SRC1 inh: inactive; FAK inh confirm: inactive

Results for Cc1ccc2[nH]c3c(N4CCCCCC4)ncnc3c2c1 ?
ERa SRC1 pot: inactive; FAK inh: 42; Mac1 fbg inh: inactive; ERa coact inh: inactive; ERb SRC1 inh: inactive; CD11b adhes enh: inactive; FAK inh confirm: inactive

Results for COc1ccc(CC(=O)OCc2cc3ccccc3[nH]c2=O)cc1 ?
ERa SRC1 pot: inactive; FAK inh: inactive; Mac1 fbg inh: inactive; ERa coact inh: inactive; ERb SRC1 inh: inactive; CD11b adhes enh: inactive

Results for Cc1nc(SCC(=O)NC2CCCC2)[nH]c(=O)c1Cc1ccccc1 ?
ERa SRC1 pot: inactive; FAK inh: inactive; Mac1 fbg inh: inactive; ERa coact inh: inactive; ERb SRC1 inh: inactive; CD11b adhes enh: inactive

Results for c1ccc2c(N3CCCCC3)nc(N3CCCC3)nc2c1 ?
FAK inh: inactive; Mac1 fbg inh: inactive; CD11b adhes enh: inactive

How did CC(=O)N1CCc2cc(S(=O)(=O)NCCC(=O)N3CCN(c4ccccn4)CC3)ccc21 do in these assays?
ERa SRC1 pot: inactive; FAK inh: 32; Mac1 fbg inh: inactive; ERa coact inh: inactive; ERb SRC1 inh: inactive; CD11b adhes enh: inactive; FAK inh confirm: inactive

Results for COCCn1c(SCC(=O)NCc2ccco2)nnc1-c1c[nH]c2ccccc12 ?
ERa SRC1 pot: inactive; FAK inh: 40; Mac1 fbg inh: inactive; ERa coact inh: inactive; ERb SRC1 inh: inactive; CD11b adhes enh: inactive; FAK inh confirm: inactive

Results for Cc1cc(NC(=O)CSc2c3c(nc4ccccc24)CCC3)no1 ?
ERa SRC1 pot: inactive; FAK inh: 27; Mac1 fbg inh: inactive; ERa coact inh: inactive; ERb SRC1 inh: inactive; CD11b adhes enh: inactive; FAK inh confirm: inactive

What do the screens show for `O/N=C/c1cc(Br)ccc1OCc1ccc(F)cc1`?
FAK inh: inactive

Results for O=C(Nc1ccc(F)cc1)C1CCCN(S(=O)(=O)c2cccc3cccnc23)C1 (stereo not given) ?
ERa SRC1 pot: inactive; FAK inh: inactive; Mac1 fbg inh: inactive; ERa coact inh: inactive; ERb SRC1 inh: inactive; CD11b adhes enh: inactive

What do the screens show for `CCOc1ccccc1-c1nc(-c2ccc(NC(=O)Cc3ccc(OC)cc3)cc2)no1`?
ERa SRC1 pot: 287[fluorescence artefact?]; FAK inh: 25; ERa coact inh: inactive; ERb SRC1 inh: 50[fluorescence artefact?]; FAK inh confirm: inactive

What do the screens show for `COc1cc(NC(=O)CSc2c3c(nc4ccccc24)CCC3)cc(OC)c1OC`?
Mac1 fbg inh: inactive; CD11b adhes enh: inactive

How did COc1ccc(OC)c(S(=O)(=O)NCc2ccccc2)c1 do in these assays?
ERa SRC1 pot: inactive; FAK inh: inactive; Mac1 fbg inh: inactive; ERa coact inh: inactive; ERb SRC1 inh: inactive; CD11b adhes enh: inactive

How did O/N=C/c1cc(Br)ccc1OCc1cccc(F)c1 do in these assays?
FAK inh: 20; FAK inh confirm: inactive

How did COc1ccc(N/C=C(\C#N)c2nc3ccccc3n2C)c(OC)c1 do in these assays?
ERa SRC1 pot: inactive; FAK inh: inactive; Mac1 fbg inh: inactive; ERa coact inh: inactive; ERb SRC1 inh: inactive; CD11b adhes enh: inactive

How did N/C(=N\OC(=O)c1cccc2ccccc12)c1cccc([N+](=O)[O-])c1 do in these assays?
FAK inh: 28; FAK inh confirm: inactive

Results for CCC(C)OC1OC(CO)C(O)C(O)C1NC(C)=O (stereo not given) ?
Mac1 fbg inh: inactive; CD11b adhes enh: inactive

What do the screens show for `O=C(CNC(=O)c1ccco1)NCC(=O)OCc1ccc(Cl)cc1`?
ERa SRC1 pot: inactive; FAK inh: 39; Mac1 fbg inh: inactive; ERa coact inh: inactive; ERb SRC1 inh: inactive; CD11b adhes enh: inactive; FAK inh confirm: inactive

Results for O=C(CCC(=O)N1CCN(C2CCCC2)CC1)Nc1nnc(C(F)(F)F)s1 ?
FAK inh: inactive; Mac1 fbg inh: inactive; CD11b adhes enh: inactive

Results for COc1ccc(O)c(C(=O)c2cnc3onc(C)c3c2)c1 ?
ERa SRC1 pot: inactive; FAK inh: inactive; Mac1 fbg inh: inactive; ERa coact inh: inactive; ERb SRC1 inh: inactive; CD11b adhes enh: inactive

How did COc1ccccc1NC(=O)c1nn(-c2ccc(Cl)cc2)ccc1=O do in these assays?
FAK inh: 25; Mac1 fbg inh: inactive; CD11b adhes enh: inactive; FAK inh confirm: inactive
